Reference: PubChem BioAssay (NCI)
This is part of a sample that, as a whole, favours compounds with a hit. Of some 79,000 tested, about 15% had one in any assay. No stated cut-off is given here; in the data, active means growth inhibition above about 70%; inactive means the rest. Where a SMILES comes first, the peptide text is derived from it. The star is where a group is joined. Boc = CC(C)(C)OC(=O)*; OBn = c1ccc(CO*)cc1

Tests used:
[1] = NCI Yeast Anticancer Drug Screen. Data for the rad50 strain (AID 155);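 further: 0% = growth of vehicle-only cultures of the same strain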; details: S. cerevisiae rad50 strain growth inhibition; at 50.0 µM; stronger effect = higher value
Procedure, shortened: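 A DNA repair-deficient yeast mutant serves as the test organism; compound-induced growth inhibition is calculated against vehicle-treated cells.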

[2] = NCI Yeast Anticancer Drug Screen. Data for the mec2-1 strain (AID 157); details: S. cerevisiae mec2-1 strain, at 50.0 µM, stronger effect = higher value
Procedure, shortened: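 Test agents were screened against the mec2-1 yeast strain, with defined DNA repair or cell cycle alteration. Growth was scored as inhibition against vehicle-only controls.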

[3] = NCI Yeast Anticancer Drug Screen. Data for the sgs1 mgt1 strain (AID 161);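 further: 0% = growth of cultures given vehicle only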; details: S. cerevisiae sgs1 mgt1 strain, at 50.0 µM, stronger effect = higher value
Procedure, shortened: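 Read-out: growth inhibition vs vehicle controls. Cells: mutant yeast strain deficient in DNA damage repair.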

[4] = NCI Yeast Anticancer Drug Screen. Data for the cln2 rad14 strain (AID 165);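 further: 0% = growth equal to vehicle treated cultures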; details: S. cerevisiae cln2 rad14 strain, at 50.0 µM, stronger effect = higher value
Procedure, shortened: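 Growth of compound-exposed yeast (cln2 rad14 genotype) measured and expressed as inhibition relative to vehicle.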

[5] = NCI Yeast Anticancer Drug Screen. Data for the bub3 strain (AID 167); details: S. cerevisiae bub3 mutant strain, at 50.0 µM, stronger effect = higher value
Procedure, shortened: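 Inhibition values come from growth of compound-treated mutant yeast normalised to vehicle-treated controls.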

[6] = NCI Yeast Anticancer Drug Screen. Data for the mlh1 rad18 strain (AID 175); details: S. cerevisiae mlh1 rad18 strain growth inhibition; at 50.0 µM; stronger effect = higher value
Procedure, shortened: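 In this whole-cell yeast screen, a strain with altered DNA damage repair is challenged with compound, and its growth is measured against matched vehicle-treated controls.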

Measured: growth inhibition

COC(=O)N1CC2CC=CC(C2)c2ccccc21 (stereo unspecified)
inactive: [1] -13.9% | [2] -37.5% | [3] -1.35% | [4] 5.15% | [5] 16.1% | [6] -9.4%

O=C(NCCCl)NCC1CCCO1 (stereo unspecified)
inactive: [1] -9.35% | [2] -1.25% | [3] -13.8% | [4] -48.9% | [5] -4.75% | [6] 0.15%

CC1(C)OC(=O)C(=Cc2ccc(O)cc2)C(=O)O1
inactive: [1] -20.9% | [2] -9.45% | [3] -34.5% | [4] -4.6% | [5] -21.5% | [6] -34.3%

N/N=C(\N)SCCCCCCS/C(N)=N/N
inactive: [1] -10.8% | [2] 2.15% | [3] 24% | [4] 41.5% | [5] 39.9% | [6] -5.2%

CCCCC(CC)COC(=O)COc1ccc(C(C)c2ccc(OCC(=O)OCC(CC)CCCC)cc2)cc1 (stereo unspecified)
inactive: [1] -6.6% | [2] 10.5% | [3] 7.9% | [4] -3.55% | [5] 3.2% | [6] -38.2%

O=C1C=CC(=O)C2C1C21C2CCCC(C2)C2CCCC1C2 (stereo unspecified)
inactive: [1] -11.2% | [2] 16.3% | [3] 4.05% | [4] -23% | [5] -0.65% | [6] 20.1%

O=C(c1ccccc1)C1C(C(=O)c2ccccc2)C(c2ccccc2)N(c2ccccc2)C1c1ccccc1 (stereo unspecified)
inactive: [1] 27.4% | [2] 17.8% | [3] -27.1% | [4] 18.9% | [5] -12.2% | [6] -75.2%

O=S(=O)(Nc1nc2ccccc2nc1N1CCCCCC1)c1ccccc1
inactive: [1] -7.25% | [2] -8.35% | [3] 20.5% | [4] 4.7% | [5] 7.65% | [6] -23.8%

C[C@@]1(NC(=O)Cc2ccccc2)C(=O)N2CCS[C@@]21c1ccccc1
inactive: [1] 0.4% | [2] 0.8% | [3] -20.6% | [4] -3.2% | [5] 12.8% | [6] 1.95%

CC(=O)Nc1ccc(O)c(C(=O)O)c1
inactive: [1] -8.6% | [2] 7.3% | [3] -8.55% | [4] -6% | [5] 24.1% | [6] -24.4%

Nc1c(Br)cc2c(c1Br)C(=O)c1ccccc1-2
inactive: [1] 3.95% | [2] 8.8% | [3] 23.6% | [4] 8.8% | [5] 15.2% | [6] -0.05%

CC(C)=C1C=C(C(C)(C)C)C(=O)C(C(C)(C)C)=C1
inactive: [1] 29.9% | [2] -5.9% | [3] -1.8% | [4] 17.4% | [5] 9.15% | [6] 28.4%

O=[N+]([O-])c1ccc2c(Cl)c3ccccc3nc2c1
inactive: [1] 20.1% | [2] 24.1% | [3] 2% | [4] 17.6% | [5] 34.2% | [6] 16.6%

CC(C)CC(NC(=O)OC(C)(C)C)C(=O)NC(CCC(=O)OCc1ccccc1)C(N)=O (stereo not drawn) (Boc-Leu-Glu(OBn)-NH2; configuration not given here)
inactive: [1] 19.1% | [2] -8.9% | [3] 8.65% | [4] 19.9% | [5] 24.4% | [6] 4.65%

Cc1c(-c2nc(N)nc(C3CC3)c2C)nc(N)nc1C1CC1
inactive: [1] 4.55% | [2] -9.1% | [3] -12.7% | [4] -11.7% | [5] -26.8% | [6] -7.35%

Cc1cc2c(=O)c(C)c[nH]c2cc1Cl
inactive: [1] -21.6% | [2] 5.2% | [3] -2.6% | [4] -46.1% | [5] -10.6% | [6] -7.55%

COC(=O)N/N=C(\C)C(CN1CCCCC1)C(C1=C(O)c2ccccc2OC1)c1ccccc1 (stereo unspecified)
inactive: [1] 6.15% | [2] 15.7% | [3] 5.25% | [4] 17.1% | [5] 4.9% | [6] 28.9%

CC(=O)NC(CCCNC(=O)N(C)N=O)C(=O)NCc1ccccc1 (stereo unspecified)
inactive: [1] -35% | [2] -26.9% | [3] -15.6% | [4] 6.9% | [5] -21.2% | [6] -13.3%

O=C(c1ccc(Cl)cc1)c1cccc(Cl)c1
inactive: [1] -6.35% | [2] -16.1% | [3] -3.7% | [4] -1.5% | [5] -10% | [6] 6.3%

N#CCCN(c1ccc(C=Nc2ccccc2Cl)cc1)S(=O)(=O)c1ccccc1
inactive: [1] -18.1% | [2] -9.8% | [3] -13.7% | [4] 4.25% | [5] -6.5% | [6] 16.2%

O=Cc1ccc(/C=C/C(=O)O)cc1
inactive: [1] -1.55% | [2] -10.1% | [3] -4.85% | [4] 5.9% | [5] -8.55% | [6] 1.1%

CCOC(=O)/C=C/SCCCN
inactive: [1] 3.95% | [2] -1.4% | [3] 3.3% | [4] -22.3% | [5] -4.75% | [6] 6.4%

Nc1ccc2ccccc2c1S(=O)(=O)O
inactive: [1] 16.1% | [2] -6.4% | [3] 15% | [4] 4.65% | [5] -2.4% | [6] -27%

CC(C)=Nn1cnc2nccnc2c1=O
inactive: [1] 2.55% | [2] -6.05% | [3] -14.2% | [4] -40% | [5] -13.3% | [6] -1.6%

Cc1cccc2c1NC(O)c1cccn1C2=O (stereo unspecified)
inactive: [1] 6.45% | [2] 2.75% | [3] 5.55% | [4] -22.4% | [5] -18.6% | [6] -2.4%

O=C(O)/C=C\Sc1ccccc1C(=O)O
inactive: [1] 2.05% | [2] -15.9% | [3] -6.5% | [4] -2.05% | [5] -10.2% | [6] 23.1%

COc1ccc(C(C)S(=O)(=O)c2ccccc2)cc1OC (stereo unspecified)
inactive: [1] 6.2% | [2] 8.8% | [3] -2.9% | [4] -5.9% | [5] 6.1% | [6] 5.5%

CC(C(=O)O)C(C)(O)C(C)(C)C (stereo unspecified)
inactive: [1] -3.9% | [2] 1.05% | [3] -5.25% | [4] -37.4% | [5] 12.2% | [6] -6.95%

CCOC(=O)c1cc(O)cc(=O)n1C1OC(COC(=O)c2ccccc2)C(OC(=O)c2ccccc2)C1OC(=O)c1ccccc1 (stereo unspecified)
inactive: [1] 49.5% | [2] -19.4% | [3] 32.6% | [4] 3.35% | [5] -9.15% | [6] -10.8%

CC(=O)Oc1ccc(-c2ccccc2)cc1C(=O)O
inactive: [1] 5.9% | [2] 1.55% | [3] 29.4% | [4] -15.7% | [5] 41.3% | [6] 11.6%

C=COC(=O)c1ccccc1O
inactive: [1] -32.7% | [2] -34% | [3] -22.3% | [4] 3.8% | [5] -36.8% | [6] -5.55%

Cc1c(C)c2c(c(C)c1Cl)CC2(Cl)Cl
inactive: [1] 3.6% | [2] 4% | [3] -9.15% | [4] -41.8% | [5] -5.55% | [6] -9.5%

Nc1cnc2ccccc2c1
inactive: [1] 10.2% | [2] 1.25% | [3] -8.45% | [4] -46.5% | [5] 11.8% | [6] -4.1%

O=C(Nc1nc2ccccc2[nH]1)C(F)(F)F
inactive: [1] -6.8% | [2] -13.4% | [3] -3.85% | [4] 5.55% | [5] -2.55% | [6] 20%

CCCCCC1NC(C)(C)CO1 (stereo unspecified)
inactive: [1] 1.25% | [2] -2.95% | [3] -0.85% | [4] 1.95% | [5] 9.65% | [6] 10.7%

O=c1[nH]c(=O)n(C2CC(O)C(CO)O2)cc1OCC1CCCCC1 (stereo unspecified)
inactive: [1] -33.9% | [2] -4.8% | [3] -13.3% | [4] 1.85% | [5] -14.4% | [6] -19.9%

CCc1c(C)c2cc(N)ccc2[nH]c1=O
inactive: [1] -8.05% | [2] 24.1% | [3] -3.7% | [4] -23.7% | [5] -9.9% | [6] 6.45%

c1cnc2[nH]cnc2n1
inactive: [1] 2.3% | [2] 0.6% | [3] -3.3% | [4] 5.75% | [5] 4.85% | [6] -10.1%

C/C(CCc1ccccc1)=N\Nc1ccc([N+](=O)[O-])cc1[N+](=O)[O-]
inactive: [1] -31.9% | [2] -44.6% | [3] -2.9% | [4] -17% | [5] -17.4% | [6] -19.4%

Cc1ccc(O)c(C(=O)c2ccccc2C(=O)O)c1
inactive: [1] 15% | [2] -11.9% | [3] -6.95% | [4] 44.4% | [5] 4.9% | [6] 22.4%

S=C(NCCNC(=S)SCc1c(Cl)c(Cl)c(Cl)c(Cl)c1Cl)SCc1c(Cl)c(Cl)c(Cl)c(Cl)c1Cl
inactive: [1] 48.1% | [2] 14.3% | [3] 24.6% | [4] -8.85% | [5] -0.7% | [6] 59.8%
